Source: PubChem BioAssay (NCATS)
Inconclusive results are not listed. The source made the active and inactive calls. Calls come from the whole dose curve; as a rule, active = well fitted inhibition curve with a large enough effect; inconclusive = small, poorly fitted or top-dose-only effect; inactive = flat fitted curve, though single readings scatter.

Tests used:
Assay in all cases: qHTS profiling for inhibitors of Plasmodium falciparum proliferation (AID 504749); note: nearly all actives have a fitted effect of over 60% in size
Conditions in all cases: P. falciparum in erythrocytes, SYBR Green DNA, 72 h; series mostly up to 28.7 µM
[1] = test system: ECU
Procedure, shortened: (§1)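 SYBR Green fluorescence of parasite DNA, read after lysis and overnight dark incubation, measured growth over 72 h in erythrocyte culture at 0.3% parasitemia and 2.5% hematocrit. Data normalised to DMSO and 0.29 uM artemisinin, with plate-drift correction.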

[2] = test system: FAB9
Procedure, shortened: as §1

[3] = test system: GB4
Procedure, shortened: as §1

[4] = test system: HB3
Procedure, shortened: as §1

[5] = test system: ICS
Procedure, shortened: as §1

[6] = test system: JCK
Procedure, shortened: as §1

[7] = test system: N140
Procedure, shortened: as §1

[8] = test system: P93_24
Procedure, shortened: as §1

[9] = test system: P94_40
Procedure, shortened: as §1

[10] = test system: PAD
Procedure, shortened: as §1

[11] = test system: PC15
Procedure, shortened: as §1

[12] = test system: PC26
Procedure, shortened: as §1

[13] = test system: PC49
Procedure, shortened: as §1

[14] = test system: SC27B
Procedure, shortened: as §1

[15] = test system: TAB109
Procedure, shortened: as §1

[16] = test system: TAB113
Procedure, shortened: as §1

[17] = test system: TAB165
Procedure, shortened: as §1

[18] = test system: W2
Procedure, shortened: as §1

Measured: Potency
Potency is the fitted concentration of half-maximal effect.

OC[C@H]1O[C@@H]2O[C@H]3[C@H](O)[C@@H](O)[C@@H](O[C@H]4[C@H](O)[C@@H](O)[C@@H](O[C@H]5[C@H](O)[C@@H](O)[C@@H](O[C@H]6[C@H](O)[C@@H](O)[C@@H](O[C@H]7[C@H](O)[C@@H](O)[C@@H](O[C@H]1[C@H](O)[C@H]2O)O[C@@H]7CO)O[C@@H]6CO)O[C@@H]5CO)O[C@@H]4CO)O[C@@H]3CO
inactive: all assays above

CN=C1C=CC(=C(c2ccc(N(C)C)cc2)c2ccc(N(C)C)cc2)C=C1
active: [1] 0.891 µM | [2] 1.12 µM | [3] 0.675 µM | [4] 1 µM | [5] 0.398 µM | [6] 2.51 µM | [7] 0.708 µM | [8] 0.891 µM | [9] 1 µM | [10] 1 µM | [11] 1 µM | [12] 1.69 µM | [13] 1.41 µM | [14] 1 µM | [15] 0.891 µM | [16] 0.891 µM | [17] 0.891 µM | [18] 0.151 µM

CC(CNC(=O)c1cccnc1)NC(=O)c1cccnc1 (centres undefined)
inactive: all assays above

CC(CCc1ccc(O)cc1)NCC(O)c1ccc(O)cc1 (centres undefined)
inactive: all assays above

Cc1ncc(C[n+]2csc(CCO)c2C)c(N)n1
inactive: all assays above

COC(=O)CCC[N+](C)(C)C
inactive: all assays above

COc1ccc(C(=O)c2ccc(C)cc2)c(O)c1
inactive: all assays above

C[C@H](O)CN(C)C
inactive: all assays above

CCCCCCCCCCCCCCCCCC(=O)OC[C@@H](O)[C@H]1OC[C@H](O)[C@H]1O
inactive: all assays above

O=C1[O][Bi][O]c2ccccc21
inactive: all assays above

C[C@H](CCC(=O)O)[C@H]1CC[C@H]2[C@@H]3CC[C@@H]4C[C@H](O)CC[C@]4(C)[C@H]3C[C@H](O)[C@]12C
inactive: all assays above

O=C(O)C1=C(CSc2nnnn2CS(=O)(=O)O)CS[C@@H]2[C@H](NC(=O)[C@H](O)c3ccccc3)C(=O)N12
inactive: all assays above

CC1=C(/C=C/C(C)=C/C=C/C(C)=C/C(=O)Oc2c(C)c(C)c3c(c2C)CC[C@@](C)(CCC[C@H](C)CCC[C@H](C)CCCC(C)C)O3)C(C)(C)CCC1
inactive: all assays above

c1ccc2ccccc2c1
inactive: all assays above

NC(=S)NS(=O)(=O)c1ccc(N)cc1
inactive: all assays above

C=CCCCCCCCCC(=O)OC
inactive: all assays above

OB(O)O
inactive: all assays above

Cc1ncc(C[n+]2csc(CCOP(=O)(O)O)c2C)c(N)n1
inactive: all assays above

Cc1ccc(C(C)(C)c2ccc(C)cc2)cc1
inactive: all assays above

COC1=C(OC)C(=O)C(C/C=C(\C)CC/C=C(\C)CC/C=C(\C)CC/C=C(\C)CC/C=C(\C)CC/C=C(\C)CC/C=C(\C)CC/C=C(\C)CC/C=C(\C)CCC=C(C)C)=C(C)C1=O
inactive: all assays above

CC(=O)Oc1cc(C(F)(F)F)ccc1C(=O)O
inactive: all assays above

O=C(O)CCC(=O)c1ccc(-c2ccccc2)cc1
inactive: all assays above

Nc1ncnc2c1ncn2CCOCP(=O)(O)O
inactive: all assays above

CCc1ncnc2cc(OC)c(OC)cc12
inactive: all assays above

C=C(C)C1CC=C(C)CC1 (centres undefined)
inactive: all assays above

CCCCC(CC)CCC(CC(C)C)OS(=O)(=O)O (centres undefined)
inactive: all assays above

OC[C@H]1O[C@@](CO)(O[C@H]2O[C@H](CO)[C@@H](O)[C@H](O)[C@H]2O)[C@@H](O)[C@@H]1O
inactive: all assays above

C[Se]CC[C@H](N)C(=O)O
inactive: all assays above
